Assay [1] is described as follows: ATG_CRE_CIS: Attagene CIS-FACTORIAL HepG2 Assay for human cAMP Responsive Element (CRE) binding protein 3 (AID 2282926). As to conditions: HepG2 CRE cis-reporter, Attagene multiplexed mRNA; actives raise or lower the signal. In short, it runs like this:
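Induced reporter mRNA from a CRE cis element, measured in HepG2 among many multiplexed units at 24 h. Detection used RT-PCR plus capillary electrophoresis of fluorescent fragments; DMSO served as negative control.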

Assay [2] can be described thus: ATG_CMV_CIS: Attagene CIS-FACTORIAL HepG2 Assay for human CMV (Internal Marker) (AID 2282928).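 Further: endpoint acts as a background internal control marker rather than a target.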 As to conditions: HepG2 CMV promoter reporter, transcription factor profiling; actives raise or lower the signal. A digest of the protocol:
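24 h chemical treatment, HepG2 with transient multi-reporter transfection; RNA → oligo(dT) RT → PCR → 6-FAM extension → HpaI digest → CE fluorescence. Bidirectional fit, DMSO negative control.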

The nature of assay [3]: ATG_DR4_LXR_CIS: Attagene CIS-FACTORIAL HepG2 Assay for human Liver X Receptor (LXR), DR4 submotif (AID 2282929). As to conditions: HepG2 Attagene DR4 cis-reporter, mRNA transcription; actives raise or lower the signal. In short, it runs like this:
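HepG2, transient MRTU transfection, cis-element (DR4) promoter; 24 h compound exposure; total RNA → oligo(dT) RT → PCR → 6-FAM primer extension → HpaI cut → CE. Gain/loss vs DMSO, bidirectional fit.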

Assay [4] has as its target Aryl hydrocarbon receptor (Homo sapiens) (UniProt P35869). The experiment in a line: ATG_Ahr_CIS: Attagene CIS-FACTORIAL HepG2 Assay for human Aryl Hydrocarbon Receptor (Ahr) (AID 2282930). As to conditions: HepG2 AhR cis-factorial reporter transcription; actives raise or lower the signal. In short, it runs like this:
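Values derive from bidirectional fitting against DMSO negative control. Underlying signal: cis-element reporter mRNA in transiently transfected HepG2, harvested 24 h post-dose and measured by RT-PCR plus capillary electrophoresis.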

A short description of assay [5]: ATG_AP_1_CIS: Attagene CIS-FACTORIAL HepG2 Assay for human Activator Protein 1 (AP-1) (AID 2282931). As to conditions: HepG2 Attagene cis-factorial AP-1 reporter mRNA; actives raise or lower the signal. A digest of the protocol:
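Transient MRTU transfection of HepG2 → 24 h chemical treatment → RNA isolation, RT-PCR, 6-FAM labelling, HpaI digest → capillary electrophoresis. Fit: bidirectional, DMSO negative control.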

A short description of assay [6]: ATG_AP_2_CIS: Attagene CIS-FACTORIAL HepG2 Assay for human Activator Protein 2 (AP-2) (AID 2282932). As to conditions: HepG2 AP-2 cis-reporter, Attagene transcription factor profiling; actives raise or lower the signal. A digest of the protocol:
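Assay in transfected HepG2 with promoter-regulated reporters, 24 h incubation after dosing. Signal is reporter mRNA fluorescence (RT-PCR, capillary electrophoresis), analysed for both increases and decreases relative to DMSO controls.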

Assay [7] can be described thus: ATG_BRE_CIS: Attagene CIS-FACTORIAL HepG2 Assay for human Bone Morphogenetic Protein (BMP) Response Element (BRE) (AID 2282933). As to conditions: HepG2 BMP response element reporter, Attagene transcription factor profiling; actives raise or lower the signal. A digest of the protocol:
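HepG2 cells transiently transfected with multiplexed cis-element reporter units were dosed with chemical for 24 h. Reporter mRNA was measured by RT-PCR with fluorescent labelling, HpaI digestion and capillary electrophoresis; bidirectional fitting relative to DMSO.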

The target of assay [8] is Retinoic acid receptor alpha (Homo sapiens) (UniProt P10276). The experiment in a line: ATG_DR5_RAR_CIS: Attagene CIS-FACTORIAL HepG2 Assay for human Retinoic Acid Receptor Alpha (RARE), DR5 submotif (AID 2282934).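 On AC50: reporter responds to endogenous RAR alpha beta and gamma in HepG2 not RARA alone.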 As to conditions: HepG2 Attagene cis-factorial RARE DR5 reporter, mRNA; actives raise or lower the signal. A digest of the protocol: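 Endpoint fitted in both directions relative to DMSO as negative control. It reflects DR5 cis-element reporter mRNA induction in transiently transfected HepG2 cells, measured 24 h after dosing through RT-PCR and fluorescent capillary electrophoresis.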
Retinoic acid receptor alpha (Homo sapiens), sequence (P10276 whole entry, looked up): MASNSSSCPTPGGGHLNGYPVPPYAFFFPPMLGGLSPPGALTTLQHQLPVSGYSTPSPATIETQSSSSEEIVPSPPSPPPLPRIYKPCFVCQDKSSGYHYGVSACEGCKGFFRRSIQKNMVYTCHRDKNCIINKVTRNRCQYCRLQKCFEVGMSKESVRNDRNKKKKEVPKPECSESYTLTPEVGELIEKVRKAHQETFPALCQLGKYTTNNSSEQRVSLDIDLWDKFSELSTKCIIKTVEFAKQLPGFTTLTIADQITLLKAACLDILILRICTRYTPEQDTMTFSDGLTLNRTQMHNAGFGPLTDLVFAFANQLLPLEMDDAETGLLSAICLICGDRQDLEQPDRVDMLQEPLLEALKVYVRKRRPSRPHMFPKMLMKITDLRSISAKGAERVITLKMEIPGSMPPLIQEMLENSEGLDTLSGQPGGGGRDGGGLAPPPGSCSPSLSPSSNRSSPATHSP

The target of assay [9] is Transcription factor E2F1 (Homo sapiens) (UniProt Q01094). Briefly: ATG_E2F_CIS: Attagene CIS-FACTORIAL HepG2 Assay for human E2F Transcription Factor 1 (AID 2282935). As to conditions: HepG2 Attagene cis-reporter, E2F reporter RNA transcripts; actives raise or lower the signal. A digest of the protocol:
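In this cis-factorial format, endogenous factor activity drives transfected reporters in HepG2; transcripts collected at 24 h are quantified by fluorescence after RT-PCR and capillary separation.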

Assay [10] in a line: ATG_E_Box_CIS: Attagene CIS-FACTORIAL HepG2 Assay for human Enhancer Box (E-box) (AID 2282936). As to conditions: HepG2 E-box cis-reporter transcription, actives raise or lower the signal. A digest of the protocol: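 Measured 24 h post-dosing in HepG2 cells transfected with multiple cis-regulated reporter units, signal being reporter mRNA induction detected by fluorescent RT-PCR with capillary electrophoresis; gain or loss fitted against DMSO.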

Assay [11] can be described thus: ATG_M_61_CIS: Attagene CIS-FACTORIAL HepG2 Assay for M61 Transcription Factor (Internal Marker) (AID 2282937). As to conditions: HepG2 Attagene CIS-FACTORIAL M61 internal marker reporter; actives raise or lower the signal. A digest of the protocol:
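Human liver HepG2, transient MRTU transfection (cis promoter elements), 24 h compound. Total RNA → oligo(dT) RT → PCR → FAM label → HpaI → CE. Internal background marker; bidirectional fitting, DMSO = baseline.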

Assay [12] in a line: ATG_Ets_CIS: Attagene CIS-FACTORIAL HepG2 Assay for human Erythroblast Transformation Specific (ETS) (AID 2282941). As to conditions: HepG2 ETS cis-reporter transcription, actives raise or lower the signal. In short, it runs like this:
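Cis-regulated reporter mRNA induction in HepG2 (transient transfection), 24 h exposure, RT-PCR plus capillary electrophoresis detection; DMSO serves as negative control and baseline.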

Assay [13] has as its target Hepatocyte nuclear factor 3-beta (Homo sapiens) (UniProt Q9Y261). The experiment in a line: ATG_FoxA2_CIS: Attagene CIS-FACTORIAL HepG2 Assay for human Forkhead box A2 (FOXA2) (AID 2282942). As to conditions: HepG2 cis-reporter transcription factor activity, 24 h; actives raise or lower the signal. In short, it runs like this:
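Transient MRTU transfection of HepG2 liver cells; 24 h treatment; total RNA → oligo(dT) RT → PCR → FAM primer extension → HpaI cut → CE. Bidirectional fit vs DMSO.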

The nature of assay [14]: ATG_FoxO_CIS: Attagene CIS-FACTORIAL HepG2 Assay for human Forkhead box O (FoxO) (AID 2282943). As to conditions: HepG2 Attagene cis-reporter, FoxO element, mRNA; actives raise or lower the signal. In short, it runs like this: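 Values reflect reporter mRNA induction or loss in HepG2 cells 24 h post-dosing, fitted bidirectionally with DMSO as negative control and baseline. Detection used RT-PCR and fluorescence capillary electrophoresis.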

Assay [15] can be described thus: ATG_GATA_CIS: Attagene CIS-FACTORIAL HepG2 Assay for human GATA Binding Protein (AID 2282944). As to conditions: HepG2 GATA cis-element reporter, Attagene multiplex mRNA; actives raise or lower the signal. In short, it runs like this:
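HepG2 cells transiently transfected with multiplexed cis-element reporter units reflecting endogenous transcription factor activity; reporter mRNA measured after 24 h dosing by RT-PCR, 6-FAM labeling, HpaI digestion and capillary electrophoresis. Bidirectional fitting versus DMSO baseline.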

The nature of assay [16]: ATG_GLI_CIS: Attagene CIS-FACTORIAL HepG2 Assay for human Zinc Finger Protein GLI1 (AID 2282945). As to conditions: HepG2, Attagene cis-factorial reporter mRNA, GLI element; actives raise or lower the signal. A digest of the protocol: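 HepG2 cells transiently transfected with cis-promoter multiplexed reporter units report endogenous transcription factor activity. After 24 h chemical exposure, reporter mRNA was quantified by RT-PCR, 6-FAM labelling, HpaI digestion and capillary electrophoresis, with bidirectional fitting against DMSO.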

The target of assay [17] is Bile acid receptor (Homo sapiens) (UniProt Q96RI1). Briefly: ATG_IR1_CIS: Attagene CIS-FACTORIAL HepG2 Assay for human Nuclear Receptor Subfamily 1 Group H Member 4 (NR1H4), IR1 submotif (AID 2282946). As to conditions: IR1 reporter transcription, actives raise or lower the signal. In short, it runs like this:
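Readout: reporter transcript levels by RT-PCR with fluorescent capillary electrophoresis, from HepG2 cells transiently transfected with multiplexed cis-regulated reporters and dosed 24 h. Gain- or loss-of-signal fitted versus DMSO negative control.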

The nature of assay [18]: ATG_EGR_CIS: Attagene CIS-FACTORIAL HepG2 Assay for human Early Growth Response 1 (EGR1) (AID 2282938). As to conditions: HepG2 Attagene CIS-FACTORIAL EGR reporter mRNA; actives raise or lower the signal. A digest of the protocol: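 Transient transfection of human HepG2 with multiple cis-regulated reporter units, chemical exposure 24 h, total RNA isolated. Reverse transcription, PCR, fluorescent labelling and capillary electrophoresis quantify reporter transcripts; activity fitted bidirectionally against DMSO.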

Assay [19] can be described thus: ATG_M_19_CIS: Attagene CIS-FACTORIAL HepG2 Assay for M19 Transcription Factor (Internal Marker) (AID 2282939). As to conditions: HepG2 Attagene CIS-FACTORIAL M19 internal marker reporter; actives raise or lower the signal. A digest of the protocol: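 HepG2 cells transiently transfected with cis-regulated multiple reporter transcription units were dosed for 24 h; reporter mRNA was quantified by RT-PCR, 6-FAM primer-extension labelling, HpaI digestion and capillary electrophoresis, with bidirectional fitting against DMSO baseline.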

The structures appear in SMILES notation. Activity calls are given as the source filed them. How the source made its calls: active means hit-call score of the fitted dose curve at least 0.9, where 1 is the maximum; inactive means score below 0.9.

Aryl hydrocarbon receptor (Homo sapiens), sequence (P35869 whole entry, looked up): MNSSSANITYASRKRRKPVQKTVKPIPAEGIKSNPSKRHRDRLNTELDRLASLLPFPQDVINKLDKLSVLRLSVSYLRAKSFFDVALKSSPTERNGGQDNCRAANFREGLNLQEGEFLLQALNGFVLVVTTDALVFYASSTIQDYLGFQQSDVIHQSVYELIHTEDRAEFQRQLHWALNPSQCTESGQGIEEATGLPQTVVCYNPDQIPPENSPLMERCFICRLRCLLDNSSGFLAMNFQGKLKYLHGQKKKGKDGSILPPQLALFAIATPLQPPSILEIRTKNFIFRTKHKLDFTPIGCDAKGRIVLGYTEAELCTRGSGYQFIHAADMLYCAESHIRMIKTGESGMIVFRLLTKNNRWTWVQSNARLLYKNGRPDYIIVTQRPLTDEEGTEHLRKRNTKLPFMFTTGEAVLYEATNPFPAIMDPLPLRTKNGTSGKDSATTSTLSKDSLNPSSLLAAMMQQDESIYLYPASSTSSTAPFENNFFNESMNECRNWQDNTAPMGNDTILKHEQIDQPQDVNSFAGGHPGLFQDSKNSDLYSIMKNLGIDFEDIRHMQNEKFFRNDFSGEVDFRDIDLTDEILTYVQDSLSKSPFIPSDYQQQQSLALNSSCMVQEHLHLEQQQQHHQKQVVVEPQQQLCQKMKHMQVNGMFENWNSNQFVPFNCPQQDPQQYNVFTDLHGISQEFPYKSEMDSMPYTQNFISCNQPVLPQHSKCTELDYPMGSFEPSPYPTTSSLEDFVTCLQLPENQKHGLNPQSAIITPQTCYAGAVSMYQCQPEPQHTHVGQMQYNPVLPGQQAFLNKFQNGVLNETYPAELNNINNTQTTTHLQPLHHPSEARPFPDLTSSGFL
Hepatocyte nuclear factor 3-beta (Homo sapiens), sequence (Q9Y261 whole entry, looked up): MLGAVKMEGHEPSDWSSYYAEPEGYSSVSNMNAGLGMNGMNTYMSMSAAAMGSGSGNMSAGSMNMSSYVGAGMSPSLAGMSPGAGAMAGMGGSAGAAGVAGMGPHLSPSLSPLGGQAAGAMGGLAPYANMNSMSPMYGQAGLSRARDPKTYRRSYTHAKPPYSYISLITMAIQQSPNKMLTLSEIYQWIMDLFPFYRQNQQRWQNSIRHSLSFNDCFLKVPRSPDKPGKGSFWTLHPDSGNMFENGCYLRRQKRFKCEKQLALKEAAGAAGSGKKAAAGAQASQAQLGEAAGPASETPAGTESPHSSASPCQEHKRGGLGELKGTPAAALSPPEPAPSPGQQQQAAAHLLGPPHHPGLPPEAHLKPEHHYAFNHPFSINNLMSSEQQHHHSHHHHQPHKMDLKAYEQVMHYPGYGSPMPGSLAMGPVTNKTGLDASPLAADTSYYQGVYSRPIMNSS
Bile acid receptor (Homo sapiens), sequence (Q96RI1 whole entry, looked up): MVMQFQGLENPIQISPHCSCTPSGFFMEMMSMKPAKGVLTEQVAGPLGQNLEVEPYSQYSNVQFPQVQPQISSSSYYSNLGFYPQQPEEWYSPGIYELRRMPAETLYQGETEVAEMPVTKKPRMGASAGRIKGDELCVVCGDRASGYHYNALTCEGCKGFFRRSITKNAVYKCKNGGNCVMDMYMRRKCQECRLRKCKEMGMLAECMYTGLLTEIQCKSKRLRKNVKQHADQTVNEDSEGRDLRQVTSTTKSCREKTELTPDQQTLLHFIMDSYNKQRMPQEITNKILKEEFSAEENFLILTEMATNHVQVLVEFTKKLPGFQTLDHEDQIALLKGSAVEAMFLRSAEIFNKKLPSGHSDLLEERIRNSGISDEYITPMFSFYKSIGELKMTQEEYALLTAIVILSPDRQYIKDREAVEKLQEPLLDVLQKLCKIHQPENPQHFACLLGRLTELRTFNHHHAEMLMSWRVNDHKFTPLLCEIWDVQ
Transcription factor E2F1 (Homo sapiens), sequence (Q01094 whole entry, looked up): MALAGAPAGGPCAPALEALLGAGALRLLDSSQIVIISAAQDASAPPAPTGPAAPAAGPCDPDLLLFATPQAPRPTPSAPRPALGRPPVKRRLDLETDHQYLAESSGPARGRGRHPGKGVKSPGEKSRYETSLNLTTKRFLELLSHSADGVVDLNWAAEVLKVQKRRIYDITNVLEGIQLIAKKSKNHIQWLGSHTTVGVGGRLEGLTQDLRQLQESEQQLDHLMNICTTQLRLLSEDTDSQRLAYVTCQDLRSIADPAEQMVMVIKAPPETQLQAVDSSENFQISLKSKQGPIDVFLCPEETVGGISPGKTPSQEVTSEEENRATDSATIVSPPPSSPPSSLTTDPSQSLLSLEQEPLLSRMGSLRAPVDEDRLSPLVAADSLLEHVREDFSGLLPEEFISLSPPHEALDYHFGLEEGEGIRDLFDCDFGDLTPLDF

`FC(F)(F)COCC(F)(F)F`: the result in assay [1], in assay [2], in assay [3], in assay [4], in [5] and in assay [6] was inactive. Also, the compound was classed as inactive in [7], in assay [8], in assay [9], in assay [10], in assay [11] and in assay [12]. Moreover, the outcome in [13], in assay [14], in assay [15], in assay [16] and in [17] was inactive.
By AC50 is commonly meant the concentration at which the activity in the assay is half-maximal. In the case of `BrCc1cccc(Oc2ccccc2)c1`, the compound was classed as inactive in assay [1], in [2], in assay [4], in assay [5], in [7] and in [9]. Further, the outcome in assay [10], in assay [11], in assay [18], in assay [19], in [12] and in [13] was inactive. The compound was called inactive in assay [14], in assay [15] and in [16]. For the same compound, the AC50 in assay [3] is 159 µM (active); in [8] it was 5.96 µM (active).
As to `CCCCCCCCCCCC(=O)OC[C@@H](O)[C@H]1OC[C@H](O)[C@H]1O`, the compound was called inactive in assay [1], in assay [2], in assay [3], in assay [4], in assay [5] and in assay [6]. Also, the result in assay [7], in [9], in assay [11], in assay [18], in assay [12] and in [13] was inactive. The outcome in assay [14], in assay [16] and in [17] was inactive.
Take `CC1C2CC(CC2C2CCCC(O)C2)C1(C)C` (stereo not given): the outcome in [1], in assay [2], in assay [3], in assay [4], in assay [5] and in [6] was inactive. In addition, the outcome in assay [7], in [8], in assay [10], in [11], in assay [18] and in [19] was inactive. Further, the compound was classed as inactive in [13], in assay [14], in assay [15], in assay [16] and in assay [17].
For `O=C(Nc1ccc2c(O)c(N=Nc3ccc(N=Nc4ccc(S(=O)(=O)O)cc4)cc3)c(S(=O)(=O)O)cc2c1)c1ccccc1`, the compound was called inactive in assay [1], in assay [2], in assay [3], in assay [4], in assay [5] and in [6]. In addition, the compound was classed as inactive in [8], in assay [9], in assay [10], in [11], in [19] and in [12]. Besides, the call in [13], in [14], in assay [15] and in [16] was inactive. In addition, in assay [7], the AC50 was 66.8 µM (active).
Turning to `CCC1(c2ccccc2)C(=O)NCNC1=O`, the compound was called inactive in assay [1], in assay [2], in [3], in [4], in assay [5] and in assay [6]. Moreover, the result in assay [7], in assay [8], in assay [9], in [10], in assay [11] and in assay [18] was inactive. Also, the call in assay [19], in assay [12], in [13], in [14], in assay [15] and in [16] was inactive. Moreover, in [17], the result was inactive.
As to `C=C(C)C(=O)OCCOCCOCCOCCOC(=O)C(=C)C`, the outcome in assay [1], in assay [2], in assay [3], in assay [4], in [5] and in [6] was inactive. In addition, the result in assay [7], in [8], in assay [9], in assay [10], in [11] and in assay [18] was inactive. The outcome in assay [19], in [12], in assay [14], in assay [15], in [16] and in assay [17] was inactive.

The record behind these values is PubChem BioAssay (EPA / NIEHS).
